Laboratory results reported in article PMC7862700, “An all-to-all approach to the identification of sequence-specific readers for epigenetic DNA modifications on cytosine”.

How the values were obtained:
Test in all cases: DAPPL (digital affinity profiling via proximity ligation, sequencing); 10 mM Tris-HCl pH 7.5, 50 mM NaCl, 1 mM DTT, 4% glycerol, room temperature, 30 min; GST-TFs on glutathione beads, 16-mer random dsDNA library, 0.1% formaldehyde crosslink after washing; high values mean tight binding
Conditions in all cases: protein: recombinant; tags: N-terminal GST; dsDNA, one strand shown
FLI1 = target: T1, FLI1 (Homo sapiens, UniProt Q01543 1-452)
T1 sequence: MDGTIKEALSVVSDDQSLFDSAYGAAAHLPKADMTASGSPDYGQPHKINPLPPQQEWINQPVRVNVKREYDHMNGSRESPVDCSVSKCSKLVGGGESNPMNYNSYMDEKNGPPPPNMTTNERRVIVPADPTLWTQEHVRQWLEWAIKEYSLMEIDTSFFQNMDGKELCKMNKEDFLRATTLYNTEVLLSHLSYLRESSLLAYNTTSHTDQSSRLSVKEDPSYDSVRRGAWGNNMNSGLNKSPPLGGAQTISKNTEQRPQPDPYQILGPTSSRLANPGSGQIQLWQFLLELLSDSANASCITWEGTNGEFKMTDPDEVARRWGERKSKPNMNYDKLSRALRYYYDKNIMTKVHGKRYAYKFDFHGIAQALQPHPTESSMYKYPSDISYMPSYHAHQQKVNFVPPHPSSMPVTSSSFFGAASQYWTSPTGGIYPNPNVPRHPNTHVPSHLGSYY
Outline: (§1)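 Human transcription factors were made in yeast as GST fusions, captured on glutathione beads and barcoded with DNA. With a tag-only sample included, the pool was incubated with 200 nmole of a random double-stranded 16-mer DNA library in Tris/NaCl/DTT/glycerol buffer at room temperature for 30 min, then crosslinked with 0.1% formaldehyde after washing, ligated by proximity, amplified and sequenced. For binding signal, each hexamer's read frequency for a factor is divided by its frequency for the tag-only sample.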

ELK1 = target: T2, ELK1 (Homo sapiens, UniProt P19419 1-428)
T2 sequence: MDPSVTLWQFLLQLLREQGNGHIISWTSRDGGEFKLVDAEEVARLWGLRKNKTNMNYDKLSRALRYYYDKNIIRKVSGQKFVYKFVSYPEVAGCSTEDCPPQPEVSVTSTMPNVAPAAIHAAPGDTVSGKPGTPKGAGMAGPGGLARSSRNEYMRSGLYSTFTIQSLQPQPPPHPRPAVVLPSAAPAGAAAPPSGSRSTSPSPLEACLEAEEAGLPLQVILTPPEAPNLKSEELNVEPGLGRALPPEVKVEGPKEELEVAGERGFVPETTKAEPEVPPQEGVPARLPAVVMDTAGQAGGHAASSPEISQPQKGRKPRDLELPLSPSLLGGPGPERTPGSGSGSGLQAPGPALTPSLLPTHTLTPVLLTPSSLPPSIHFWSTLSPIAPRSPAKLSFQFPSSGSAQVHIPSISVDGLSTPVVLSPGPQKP
Outline: as §1

GABPA = target: T3, GABPA (Homo sapiens, UniProt Q06546 1-454)
T3 sequence: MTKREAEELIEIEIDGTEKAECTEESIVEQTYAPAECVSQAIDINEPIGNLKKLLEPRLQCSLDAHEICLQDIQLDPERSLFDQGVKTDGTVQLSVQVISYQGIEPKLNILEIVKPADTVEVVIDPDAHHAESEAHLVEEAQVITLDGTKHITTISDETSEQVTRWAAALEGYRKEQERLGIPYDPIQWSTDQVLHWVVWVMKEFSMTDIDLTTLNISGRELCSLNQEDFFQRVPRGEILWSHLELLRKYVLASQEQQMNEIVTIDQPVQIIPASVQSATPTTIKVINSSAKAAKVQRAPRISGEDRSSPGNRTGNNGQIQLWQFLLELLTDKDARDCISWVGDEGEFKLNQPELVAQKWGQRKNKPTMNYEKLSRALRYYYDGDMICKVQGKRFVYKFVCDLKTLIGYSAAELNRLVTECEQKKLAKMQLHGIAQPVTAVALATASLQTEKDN
Outline: as §1

ERG = target: T4, ERG (Homo sapiens, UniProt P11308 1-479)
T4 sequence: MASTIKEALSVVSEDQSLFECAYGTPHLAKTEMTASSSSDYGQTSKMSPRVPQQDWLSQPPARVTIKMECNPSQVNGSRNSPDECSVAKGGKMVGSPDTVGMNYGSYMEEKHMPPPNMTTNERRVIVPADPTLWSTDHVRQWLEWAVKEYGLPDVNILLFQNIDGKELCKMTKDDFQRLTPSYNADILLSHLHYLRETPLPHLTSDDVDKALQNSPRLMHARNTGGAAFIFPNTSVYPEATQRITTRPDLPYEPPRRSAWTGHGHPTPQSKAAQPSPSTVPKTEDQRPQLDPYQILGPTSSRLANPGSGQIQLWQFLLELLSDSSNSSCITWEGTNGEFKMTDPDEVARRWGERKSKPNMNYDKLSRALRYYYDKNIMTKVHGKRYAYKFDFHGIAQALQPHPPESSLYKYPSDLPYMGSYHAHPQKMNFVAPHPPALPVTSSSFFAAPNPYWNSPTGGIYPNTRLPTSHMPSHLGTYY
Outline: as §1

ELF1 = ELF1 (Homo sapiens, UniProt P32519 1-619)
Outline: as §1

EHF = target: T5, EHF (Homo sapiens, UniProt Q9NZC4 1-300)
T5 sequence: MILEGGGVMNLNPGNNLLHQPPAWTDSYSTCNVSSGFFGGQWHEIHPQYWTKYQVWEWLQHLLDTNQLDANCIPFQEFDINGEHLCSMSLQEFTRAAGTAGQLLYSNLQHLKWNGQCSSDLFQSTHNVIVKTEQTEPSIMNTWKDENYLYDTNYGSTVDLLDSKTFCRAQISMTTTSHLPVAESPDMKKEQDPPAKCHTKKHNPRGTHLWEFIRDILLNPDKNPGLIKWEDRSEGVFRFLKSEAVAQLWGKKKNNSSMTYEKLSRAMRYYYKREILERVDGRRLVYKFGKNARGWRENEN
Outline: as §1

SPI1 = SPI1 (Homo sapiens, UniProt P17947 1-270)
Outline: as §1

SPIB = SPIB (Homo sapiens, UniProt Q01892 1-262)
Outline: as §1

ELK3 = target: T6, ELK3 (Homo sapiens, UniProt P41970 1-407)
T6 sequence: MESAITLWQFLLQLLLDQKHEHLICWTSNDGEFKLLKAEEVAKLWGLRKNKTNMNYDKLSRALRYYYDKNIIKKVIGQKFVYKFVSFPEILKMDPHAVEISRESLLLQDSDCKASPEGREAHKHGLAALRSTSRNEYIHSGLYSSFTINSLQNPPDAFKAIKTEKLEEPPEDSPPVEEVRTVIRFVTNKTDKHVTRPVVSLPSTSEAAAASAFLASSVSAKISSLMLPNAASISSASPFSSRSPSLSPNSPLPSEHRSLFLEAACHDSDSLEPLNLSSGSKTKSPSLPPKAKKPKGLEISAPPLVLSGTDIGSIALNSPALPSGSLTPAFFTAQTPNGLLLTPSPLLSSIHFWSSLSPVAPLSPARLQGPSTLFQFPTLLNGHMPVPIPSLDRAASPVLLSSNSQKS
Outline: as §1

Chain of SPIB (Q01892 whole entry): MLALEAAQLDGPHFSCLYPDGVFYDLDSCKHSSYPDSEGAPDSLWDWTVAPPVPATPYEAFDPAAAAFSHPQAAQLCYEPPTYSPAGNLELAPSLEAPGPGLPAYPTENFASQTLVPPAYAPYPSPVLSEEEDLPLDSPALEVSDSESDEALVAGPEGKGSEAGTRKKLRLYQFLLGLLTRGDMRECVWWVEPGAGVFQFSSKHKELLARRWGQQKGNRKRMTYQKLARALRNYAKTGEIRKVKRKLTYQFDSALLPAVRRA
Chain of ELF1 (P32519 whole entry): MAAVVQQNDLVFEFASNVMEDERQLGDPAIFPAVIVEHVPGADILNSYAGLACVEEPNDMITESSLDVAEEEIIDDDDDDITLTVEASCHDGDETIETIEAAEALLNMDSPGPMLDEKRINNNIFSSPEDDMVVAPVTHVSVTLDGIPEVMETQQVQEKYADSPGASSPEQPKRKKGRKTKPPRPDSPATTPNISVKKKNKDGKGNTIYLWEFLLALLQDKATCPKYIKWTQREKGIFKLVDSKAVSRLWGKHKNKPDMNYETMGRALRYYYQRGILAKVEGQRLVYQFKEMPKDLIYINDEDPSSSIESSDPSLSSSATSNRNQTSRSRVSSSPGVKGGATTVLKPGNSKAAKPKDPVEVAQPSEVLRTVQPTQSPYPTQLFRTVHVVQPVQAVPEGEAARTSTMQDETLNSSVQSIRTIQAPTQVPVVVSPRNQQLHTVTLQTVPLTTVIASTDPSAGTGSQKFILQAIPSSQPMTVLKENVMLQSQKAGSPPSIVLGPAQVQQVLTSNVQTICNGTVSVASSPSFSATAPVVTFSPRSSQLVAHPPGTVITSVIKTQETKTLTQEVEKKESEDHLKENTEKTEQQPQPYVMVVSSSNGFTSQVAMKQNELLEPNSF

Row | Sequence | binding signal (FLI1) | binding signal (ELK1) | binding signal (GABPA) | binding signal (ERG) | binding signal (ELF1) | binding signal (EHF) | binding signal (SPI1) | binding signal (SPIB) | binding signal (ELK3)
1 | GAACAA | 1.17 fold enrichment (6-mer frequency, TF over GST control) | 1.13 fold enrichment (6-mer frequency, TF over GST control) | 1.16 fold enrichment (6-mer frequency, TF over GST control) | 1.14 fold enrichment (6-mer frequency, TF over GST control) | 1.22 fold enrichment (6-mer frequency, TF over GST control) | 1.22 fold enrichment (6-mer frequency, TF over GST control) | 1.15 fold enrichment (6-mer frequency, TF over GST control) | 1.24 fold enrichment (6-mer frequency, TF over GST control) | 1.2 fold enrichment (6-mer frequency, TF over GST control)
2 | GATTAC | 1.16 fold enrichment (6-mer frequency, TF over GST control) | 1.1 fold enrichment (6-mer frequency, TF over GST control) | 1.13 fold enrichment (6-mer frequency, TF over GST control) | 1.12 fold enrichment (6-mer frequency, TF over GST control) | 1.07 fold enrichment (6-mer frequency, TF over GST control) | 1.12 fold enrichment (6-mer frequency, TF over GST control) | 1.09 fold enrichment (6-mer frequency, TF over GST control) | 1.15 fold enrichment (6-mer frequency, TF over GST control) | 1.18 fold enrichment (6-mer frequency, TF over GST control)
3 | CCATAT | 1.23 fold enrichment (6-mer frequency, TF over GST control) | 1.24 fold enrichment (6-mer frequency, TF over GST control) | 1.19 fold enrichment (6-mer frequency, TF over GST control) | 1.37 fold enrichment (6-mer frequency, TF over GST control) | 1.22 fold enrichment (6-mer frequency, TF over GST control) | 1.22 fold enrichment (6-mer frequency, TF over GST control) | 1.16 fold enrichment (6-mer frequency, TF over GST control) | 1.26 fold enrichment (6-mer frequency, TF over GST control) | 1.26 fold enrichment (6-mer frequency, TF over GST control)
4 | TTTGAC | 1.57 fold enrichment (6-mer frequency, TF over GST control) | 1.59 fold enrichment (6-mer frequency, TF over GST control) | 1.55 fold enrichment (6-mer frequency, TF over GST control) | 1.45 fold enrichment (6-mer frequency, TF over GST control) | 1.4 fold enrichment (6-mer frequency, TF over GST control) | 1.35 fold enrichment (6-mer frequency, TF over GST control) | 1.34 fold enrichment (6-mer frequency, TF over GST control) | 1.35 fold enrichment (6-mer frequency, TF over GST control) | 1.34 fold enrichment (6-mer frequency, TF over GST control)
5 | GTTCCT | 1.73 fold enrichment (6-mer frequency, TF over GST control) | 1.69 fold enrichment (6-mer frequency, TF over GST control) | 1.64 fold enrichment (6-mer frequency, TF over GST control) | 1.86 fold enrichment (6-mer frequency, TF over GST control) | 1.72 fold enrichment (6-mer frequency, TF over GST control) | 1.73 fold enrichment (6-mer frequency, TF over GST control) | 2.34 fold enrichment (6-mer frequency, TF over GST control) | 1.84 fold enrichment (6-mer frequency, TF over GST control) | 1.77 fold enrichment (6-mer frequency, TF over GST control)
6 | CCTTTC | 1.76 fold enrichment (6-mer frequency, TF over GST control) | 1.57 fold enrichment (6-mer frequency, TF over GST control) | 1.61 fold enrichment (6-mer frequency, TF over GST control) | 1.62 fold enrichment (6-mer frequency, TF over GST control) | 1.57 fold enrichment (6-mer frequency, TF over GST control) | 1.57 fold enrichment (6-mer frequency, TF over GST control) | 1.64 fold enrichment (6-mer frequency, TF over GST control) | 1.7 fold enrichment (6-mer frequency, TF over GST control) | 1.64 fold enrichment (6-mer frequency, TF over GST control)
7 | TTCCAA | 1.39 fold enrichment (6-mer frequency, TF over GST control) | 1.19 fold enrichment (6-mer frequency, TF over GST control) | 1.34 fold enrichment (6-mer frequency, TF over GST control) | 1.26 fold enrichment (6-mer frequency, TF over GST control) | 1.31 fold enrichment (6-mer frequency, TF over GST control) | 1.26 fold enrichment (6-mer frequency, TF over GST control) | 1.11 fold enrichment (6-mer frequency, TF over GST control) | 1.29 fold enrichment (6-mer frequency, TF over GST control) | 1.26 fold enrichment (6-mer frequency, TF over GST control)
8 | GCTCCC | 1.37 fold enrichment (6-mer frequency, TF over GST control) | 1.28 fold enrichment (6-mer frequency, TF over GST control) | 1.34 fold enrichment (6-mer frequency, TF over GST control) | 1.33 fold enrichment (6-mer frequency, TF over GST control) | 1.37 fold enrichment (6-mer frequency, TF over GST control) | 1.33 fold enrichment (6-mer frequency, TF over GST control) | 1.26 fold enrichment (6-mer frequency, TF over GST control) | 1.28 fold enrichment (6-mer frequency, TF over GST control) | 1.18 fold enrichment (6-mer frequency, TF over GST control)
